# Measurements published in PubChem BioAssay (NCI).
# Where “and” joins values, the source holds several entries; their conditions need not be identical. Identical values can stand only once. This is part of a sample that, as a whole, favours compounds with a hit. Of some 79,000 tested, about 15% had one in any assay. More than one record can exist for a structure, and the calls need not agree. Calls of active or inactive are those of the source. Rule as the data show it: active = growth inhibition above about 70%; inactive = the rest.
# Legend:
# [1] = NCI Yeast Anticancer Drug Screen. Data for the rad52 strain (AID 147);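 also: 0% = growth of vehicle-treated control cultures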; settings: S. cerevisiae rad52 mutant growth inhibition, stronger effect = higher value
# Summary of the method: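 Compounds are applied to a genetically defined yeast strain lacking normal DNA damage repair, and inhibition of growth is expressed relative to cultures given vehicle only.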
# [2] = NCI Yeast Anticancer Drug Screen. Data for the wt1 strain (AID 149);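 also: 0% = growth of vehicle-treated wt1 cultures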; settings: S. cerevisiae wt1 strain (SPY 50644) growth inhibition, stronger effect = higher value
# Summary of the method: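 Using yeast strain wt1, compound-induced growth inhibition was determined against vehicle-treated cultures.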
# [3] = NCI Yeast Anticancer Drug Screen. Data for the rad50EPP+ strain (AID 151);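 also: 0% = growth of vehicle-treated control cultures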; settings: S. cerevisiae rad50 mutant strain, stronger effect = higher value
# Summary of the method: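 Compounds were applied to the rad50EPP+ yeast strain, which bears a defined DNA repair alteration, and growth inhibition was determined relative to vehicle-treated cultures.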
# [4] = NCI Yeast Anticancer Drug Screen. Data for the mgt1 strain (AID 153); settings: S. cerevisiae mgt1 mutant growth inhibition, stronger effect = higher value
# Summary of the method: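 Strain: mgt1 yeast, one of a set carrying defined DNA damage repair or cell cycle control alterations. Compound-treated growth compared with vehicle.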
# [5] = NCI Yeast Anticancer Drug Screen. Data for the rad50 strain (AID 155);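 also: 0% = growth of vehicle-only cultures of the same strain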; settings: S. cerevisiae rad50 strain growth inhibition, stronger effect = higher value
# Summary of the method: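 Relative growth inhibition (compound vs vehicle) was measured in yeast with a defined repair-gene alteration.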
# [6] = NCI Yeast Anticancer Drug Screen. Data for the mec2-1 strain (AID 157); settings: S. cerevisiae mec2-1 strain, stronger effect = higher value
# Summary of the method: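 Strain: mec2-1 (DNA repair/cell cycle alteration). Compound exposure, then growth measured; inhibition expressed relative to vehicle.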
# [7] = NCI Yeast Anticancer Drug Screen. Data for the sgs1 mgt1 strain (AID 161);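 also: 0% = growth of cultures given vehicle only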; settings: S. cerevisiae sgs1 mgt1 strain, stronger effect = higher value
# Summary of the method: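 Mutant yeast exposed to compound; growth scored against vehicle-only wells.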
# [8] = NCI Yeast Anticancer Drug Screen. Data for the CLN2oe strain (AID 163);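 also: 0% = growth of vehicle-only control cultures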; settings: S. cerevisiae CLN2oe strain, stronger effect = higher value
# Summary of the method: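 Growth of a genetically modified yeast strain is measured after compound exposure and compared with cultures given vehicle alone.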
# [9] = NCI Yeast Anticancer Drug Screen. Data for the cln2 rad14 strain (AID 165);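 also: 0% = growth equal to vehicle treated cultures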; settings: S. cerevisiae cln2 rad14 strain, stronger effect = higher value
# Summary of the method: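 Compounds are applied to the cln2 rad14 yeast strain, and growth is then compared with that of vehicle-treated cultures to give inhibition.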
# [10] = NCI Yeast Anticancer Drug Screen. Data for the bub3 strain (AID 167); settings: S. cerevisiae bub3 mutant strain, stronger effect = higher value
# Summary of the method: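 Screening used yeast with an engineered genetic alteration affecting cell cycle control. Compound-exposed cultures were compared with vehicle cultures, and reduced growth was taken as inhibition.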
# [11] = NCI Yeast Anticancer Drug Screen. Data for the wt2 strain (AID 169);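 also: 0% = growth of vehicle-treated yeast cultures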; settings: S. cerevisiae wt2 strain growth inhibition, stronger effect = higher value
# Summary of the method: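 This strain belongs to a panel of yeast strains with defined genetic alterations in DNA damage repair or cell cycle control. Compounds are applied, and growth inhibition is measured against vehicle-treated cultures.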
# [12] = NCI Yeast Anticancer Drug Screen. Data for the mlh1 strain (AID 171);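 also: 0% = growth of vehicle-treated control cultures of the same strain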; settings: S. cerevisiae mlh1 strain growth inhibition, stronger effect = higher value
# Summary of the method: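 Growth of the mutant yeast strain after compound exposure, expressed as inhibition relative to vehicle-only controls.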
# [13] = NCI Yeast Anticancer Drug Screen. Data for the sgs1 strain (AID 173);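 also: 0% = growth of vehicle-only control cultures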; settings: S. cerevisiae sgs1 mutant, stronger effect = higher value
# Summary of the method: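 Growth of a yeast strain bearing a defined genetic alteration is measured after compound treatment. Inhibition is expressed relative to vehicle-only controls.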
# [14] = NCI Yeast Anticancer Drug Screen. Data for the mlh1 rad18 strain (AID 175); settings: S. cerevisiae mlh1 rad18 strain growth inhibition, stronger effect = higher value
# Summary of the method: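 Read-out is yeast growth inhibition, calculated against vehicle-only controls. The compound was applied to a strain engineered with DNA damage repair alterations.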
# [15] = NCI Yeast Anticancer Drug Screen. Data for the rad18 strain (AID 177); settings: S. cerevisiae rad18 mutant growth inhibition, stronger effect = higher value
# Summary of the method: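 Growth of the mutant yeast strain after compound exposure, normalised to vehicle-only cultures.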
# [16] = at 5.0 µM (retest, dose inferred, filed as 0.5)
# [17] = at 50.0 µM (retest, dose inferred, filed as 5.0)
structure (smiles),measurement,setting,value
COc1cc(O)c2c(c1O)C(=O)c1cc(C)ncc1C2=O,growth inhibition,[1]; at 1.2 µM,9% (inactive)
same,growth inhibition,[1]; at 3.7 µM,16% (inactive)
same,growth inhibition,[1]; at 11.0 µM,29% (inactive)
same,growth inhibition,[1]; at 33.0 µM,51% (inactive)
same,growth inhibition,[1]; at 100.0 µM,72% (active)
same,growth inhibition,[2]; at 1.2 µM,6% (inactive)
same,growth inhibition,[2]; at 3.7 µM,24% (inactive)
same,growth inhibition,[2]; at 11.0 µM,36% (inactive)
same,growth inhibition,[2]; at 33.0 µM,39% (inactive)
same,growth inhibition,[2]; at 100.0 µM,48% (inactive)
same,growth inhibition,[3]; at 1.2 µM,8% (inactive)
same,growth inhibition,[3]; at 3.7 µM,20% (inactive)
same,growth inhibition,[3]; at 11.0 µM,19% (inactive)
same,growth inhibition,[3]; at 33.0 µM,48% (inactive)
same,growth inhibition,[3]; at 100.0 µM,52% (inactive)
same,growth inhibition,[4]; at 1.2 µM,5% (inactive)
same,growth inhibition,[4]; at 3.7 µM,4% (inactive)
same,growth inhibition,[4]; at 11.0 µM,15% (inactive)
same,growth inhibition,[4]; at 33.0 µM,39% (inactive)
same,growth inhibition,[4]; at 100.0 µM,60% (inactive)
same,growth inhibition,[5]; at 1.2 µM,8% (inactive)
same,growth inhibition,[5]; at 3.7 µM,13% (inactive)
same,growth inhibition,[5]; [16],9% (inactive)
same,growth inhibition,[5]; at 11.0 µM,33% (inactive)
same,growth inhibition,[5]; at 33.0 µM,57% (inactive)
same,growth inhibition,[5]; [17],48% (inactive)
same,growth inhibition,[5]; at 50.0 µM,65.7% (inactive)
same,growth inhibition,[5]; at 100.0 µM,86% (active)
same,growth inhibition,[6]; at 1.2 µM,10% (inactive)
same,growth inhibition,[6]; at 3.7 µM,10% (inactive)
same,growth inhibition,[6]; [16],8% (inactive)
same,growth inhibition,[6]; at 11.0 µM,9% (inactive)
same,growth inhibition,[6]; at 33.0 µM,9% (inactive)
same,growth inhibition,[6]; [17],44% (inactive)
same,growth inhibition,[6]; at 50.0 µM,23.2% (inactive)
same,growth inhibition,[6]; at 100.0 µM,23% (inactive)
same,growth inhibition,[7]; [16],9% (inactive)
same,growth inhibition,[7]; [17],84% (active)
same,growth inhibition,[7]; at 50.0 µM,69.9% (inactive)
same,growth inhibition,[8]; at 1.2 µM,16% (inactive)
same,growth inhibition,[8]; at 3.7 µM,11% (inactive)
same,growth inhibition,[8]; at 11.0 µM,5% (inactive)
same,growth inhibition,[8]; at 33.0 µM,10% (inactive)
same,growth inhibition,[8]; at 100.0 µM,12% (inactive)
same,growth inhibition,[9]; [16],1% (inactive)
same,growth inhibition,[9]; [17],12% (inactive)
same,growth inhibition,[9]; at 50.0 µM,18.9% (inactive)
same,growth inhibition,[10]; at 1.2 µM,14% (inactive)
same,growth inhibition,[10]; at 3.7 µM,13% (inactive)
same,growth inhibition,[10]; [16],5% (inactive)
same,growth inhibition,[10]; at 11.0 µM,26% (inactive)
same,growth inhibition,[10]; at 33.0 µM,51% (inactive)
same,growth inhibition,[10]; [17],42% (inactive)
same,growth inhibition,[10]; at 50.0 µM,75.9% (active)
same,growth inhibition,[10]; at 100.0 µM,73% (active)
same,growth inhibition,[11]; at 1.2 µM,39% (inactive)
same,growth inhibition,[11]; at 3.7 µM,60% (inactive)
same,growth inhibition,[11]; at 11.0 µM,83% (active)
same,growth inhibition,[11]; at 33.0 µM,91% (active)
same,growth inhibition,[11]; at 100.0 µM,95% (active)
same,growth inhibition,[12]; at 1.2 µM,7% (inactive)
same,growth inhibition,[12]; at 3.7 µM,21% (inactive)
same,growth inhibition,[12]; at 11.0 µM,41% (inactive)
same,growth inhibition,[12]; at 33.0 µM,54% (inactive)
same,growth inhibition,[12]; at 100.0 µM,87% (active)
same,growth inhibition,[13]; at 1.2 µM,12% (inactive)
same,growth inhibition,[13]; at 3.7 µM,29% (inactive)
same,growth inhibition,[13]; at 11.0 µM,77% (active)
same,growth inhibition,[13]; at 33.0 µM,88% (active)
same,growth inhibition,[13]; at 100.0 µM,84% (active)
same,growth inhibition,[14]; [16],17% (inactive)
same,growth inhibition,[14]; [17],83% (active)
same,growth inhibition,[14]; at 50.0 µM,64.8% (inactive)
Cc1ccc(N=Nc2ccc(O)c(=O)cc2)cc1,growth inhibition,[1]; at 1.2 µM,-11% (inactive)
same,growth inhibition,[1]; at 3.7 µM,1% (inactive)
same,growth inhibition,[1]; at 11.0 µM,54% (inactive)
same,growth inhibition,[1]; at 33.0 µM,89% (active)
same,growth inhibition,[1]; at 100.0 µM,93% (active)
same,growth inhibition,[2]; at 1.2 µM,1% (inactive)
same,growth inhibition,[2]; at 3.7 µM,25% (inactive)
same,growth inhibition,[2]; at 11.0 µM,37% (inactive)
same,growth inhibition,[2]; at 33.0 µM,78% (active)
same,growth inhibition,[2]; at 100.0 µM,91% (active)
same,growth inhibition,[3]; at 1.2 µM,-31% (inactive)
same,growth inhibition,[3]; at 3.7 µM,-64% (inactive)
same,growth inhibition,[3]; at 11.0 µM,-24% (inactive)
same,growth inhibition,[3]; at 33.0 µM,62% (inactive)
same,growth inhibition,[3]; at 100.0 µM,87% (active)
same,growth inhibition,[4]; at 1.2 µM,8% (inactive)
same,growth inhibition,[4]; at 3.7 µM,29% (inactive)
same,growth inhibition,[4]; at 11.0 µM,56% (inactive)
same,growth inhibition,[4]; at 33.0 µM,86% (active)
same,growth inhibition,[4]; at 100.0 µM,91% (active)
same,growth inhibition,[5]; at 1.2 µM,4% (inactive)
same,growth inhibition,[5]; at 3.7 µM,5% (inactive)
same,growth inhibition,[5]; [16],17% (inactive)
same,growth inhibition,[5]; at 11.0 µM,42% (inactive)
same,growth inhibition,[5]; at 33.0 µM,83% (active)
same,growth inhibition,[5]; [17],81% (active)
same,growth inhibition,[5]; at 50.0 µM,-18.2% (inactive) and 82.3% (active)
same,growth inhibition,[5]; at 100.0 µM,92% (active)
same,growth inhibition,[6]; at 1.2 µM,-13% (inactive)
same,growth inhibition,[6]; at 3.7 µM,-7% (inactive)
same,growth inhibition,[6]; [16],-2% (inactive)
same,growth inhibition,[6]; at 11.0 µM,26% (inactive)
same,growth inhibition,[6]; at 33.0 µM,82% (active)
same,growth inhibition,[6]; [17],43% (inactive)
same,growth inhibition,[6]; at 50.0 µM,8.6% (inactive) and 88.3% (active)
same,growth inhibition,[6]; at 100.0 µM,91% (active)
same,growth inhibition,[7]; [16],53% (inactive)
same,growth inhibition,[7]; [17],95% (active)
same,growth inhibition,[7]; at 50.0 µM,-10.6% (inactive) and 89.8% (active)
same,growth inhibition,[8]; at 1.2 µM,-2% (inactive)
same,growth inhibition,[8]; at 3.7 µM,16% (inactive)
same,growth inhibition,[8]; at 11.0 µM,47% (inactive)
same,growth inhibition,[8]; at 33.0 µM,83% (active)
same,growth inhibition,[8]; at 100.0 µM,93% (active)
same,growth inhibition,[9]; [16],13% (inactive)
same,growth inhibition,[9]; [17],95% (active)
same,growth inhibition,[9]; at 50.0 µM,-1.5% (inactive) and 90.4% (active)
same,growth inhibition,[10]; at 1.2 µM,-6% (inactive)
same,growth inhibition,[10]; at 3.7 µM,3% (inactive)
same,growth inhibition,[10]; [16],6% (inactive)
same,growth inhibition,[10]; at 11.0 µM,49% (inactive)
same,growth inhibition,[10]; at 33.0 µM,90% (active)
same,growth inhibition,[10]; [17],91% (active)
same,growth inhibition,[10]; at 50.0 µM,-6.8% (inactive) and 87.5% (active)
same,growth inhibition,[10]; at 100.0 µM,92% (active)
same,growth inhibition,[11]; at 1.2 µM,-4% (inactive)
same,growth inhibition,[11]; at 3.7 µM,21% (inactive)
same,growth inhibition,[11]; at 11.0 µM,48% (inactive)
same,growth inhibition,[11]; at 33.0 µM,87% (active)
same,growth inhibition,[11]; at 100.0 µM,94% (active)
same,growth inhibition,[12]; at 1.2 µM,3% (inactive)
same,growth inhibition,[12]; at 3.7 µM,5% (inactive)
same,growth inhibition,[12]; at 11.0 µM,47% (inactive)
same,growth inhibition,[12]; at 33.0 µM,83% (active)
same,growth inhibition,[12]; at 100.0 µM,90% (active)
same,growth inhibition,[13]; at 1.2 µM,7% (inactive)
same,growth inhibition,[13]; at 3.7 µM,28% (inactive)
same,growth inhibition,[13]; at 11.0 µM,57% (inactive)
same,growth inhibition,[13]; at 33.0 µM,85% (active)
same,growth inhibition,[13]; at 100.0 µM,93% (active)
same,growth inhibition,[14]; [16],9% (inactive)
same,growth inhibition,[14]; [17],90% (active)
same,growth inhibition,[14]; at 50.0 µM,-6.6% (inactive) and 86.5% (active)
same,growth inhibition,[15]; at 1.2 µM,0% (inactive)
same,growth inhibition,[15]; at 3.7 µM,22% (inactive)
same,growth inhibition,[15]; at 11.0 µM,50% (inactive)
same,growth inhibition,[15]; at 33.0 µM,86% (active)
same,growth inhibition,[15]; at 100.0 µM,93% (active)
